Laboratory results as given in PubChem BioAssay AID624086 (Broad Institute, 2012).
The source made the active and inactive calls.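 Rule for the calls: active = fitted half-maximal effect concentration at or below the top concentration tested; inactive = the rest.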

Experiment: TCF/LEF luciferase signal increase in HEK293T – cell-based, firefly luciferase, dry powder, orthogonal assay for GSK3b inhibitor project, dose response (AID 624086)
Conditions: HEK293T TCF/LEF firefly luciferase reporter, 24 h; series mostly up to 26 µM; activity change, negative = inhibition: at the top concentration

SMILES | activity change, negative = inhibition
COc1ccccc1C1C2=C(CC(C)(C)CC2=O)Nc2ccccc21 (centres undefined) | 0.0477% (inactive)
COc1ccccc1C1C2=C(CC(C)(C)CC2=O)Nc2onc(C)c21 (centres undefined) | -0.313% (inactive)
COc1ccccc1-c1c2c(nc3n[nH]c(C)c13)CCC2=O | -0.105% (inactive)
COc1ccc(C2C3=C(CC(C)(C)CC3=O)Nc3n[nH]c(C)c32)cc1 (centres undefined) | 0% (inactive)
Cc1[nH]nc2c1C(c1ccc(C(F)(F)F)cc1)C1=C(CC(C)(C)CC1=O)N2 (centres undefined) | -0.0415% (inactive)
COc1ccccc1C1C2=C(CCC(C)(C)C2=O)Nc2n[nH]c(C)c21 (centres undefined) | -0.321% (inactive)
COc1cccc(-c2nn(-c3ccccc3)cc2/C=N/O)c1 | 0.588% (inactive)
COc1ccccc1/C=C1\C(=O)CC(C)(C)CC1=Nc1cc(C(F)(F)F)[nH]n1 | 0% (inactive)
COc1ccccc1C1C2=C(CC3(CCCCC3)CC2=O)Nc2n[nH]c(C)c21 (centres undefined) | -0.39% (inactive)
Cc1[nH]nc2c1[C@H](c1cccs1)C1=C(CC(C)(C)CC1=O)N2 | 0% (inactive)
Cc1[nH]nc2c1C(C1CC1)C1=C(CC(C)(C)CC1=O)N2 (centres undefined) | -0.118% (inactive)
COc1ccc(-c2nn(-c3ccccc3)cc2CO)cc1 | 1.06% (inactive)
Cc1[nH]nc2nc3c(c(-c4cccs4)c12)C(=O)CC(C)(C)C3 | 1.45% (inactive)
COc1cccc(C2C3=C(CC(C)(C)CC3=O)Nc3n[nH]c(C)c32)c1 (centres undefined) | -1.76% (inactive)
